This test relates to HL-60(TB) leukemia. Briefly: NCI-60 one-dose screen, 48 h (100 = growth as untreated, 0 = no growth, -100 = all killed). The conditions noted are these: 10 µM unless noted.

About 83,000 compounds went through this panel and 20% of them were active in at least one assay; those are over-represented in the sample as a whole.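 Assay: single dose, 48 h. Readout: percent growth (0 = no net growth; negative = cell death). Active: <10.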 A number with no mark means an inactive call. The source made the active and inactive calls.

Results on 41 compounds are retold here after PubChem BioAssay (NCI).

As for `C=CC(=O)OC1CCC(C(C)(C)CC)CC1` (stereo unspecified), the growth was 84%. As for `COc1ccc2[nH]c(O)c(N=NC(=O)c3oc4ccccc4c3C)c2c1`, the figure is 53.9%; as for `COC(=O)c1cccc(Br)c1`, 81.6%. With `Clc1ccc(-c2cn(-c3ccccc3)c(-c3ccccc3)n2)c(Cl)c1` the figure was 52.1%; with `CCOC(=O)/C(=C/c1ccc(OC)cc1)N(CC)CC`, 98%. With `Cc1cccc2c(N)c3ccccc3nc12` the figure was 9.2% (active); with `COc1cc2nc(N3CCCC3)nc(NCc3ccccc3)c2cc1OC`, -47.8% (active).

`Cc1ccc(-c2nc(/C=C3/C(=O)N(C)c4ccc(F)cc43)c3ccccn23)cc1`: the growth is 102%. With `Cc1cn(-c2cc(NC(=O)c3ccc(C)c(Nc4nccc(-c5cnccn5)n4)c3)cc(C(F)(F)F)c2)cn1` the figure was 33.4%; with `CCOC(=O)C1=C(c2ccccc2)N=c2s/c(=C/c3ccc(Br)cc3)c(=O)n2C1c1ccc(O)cc1` (stereo unspecified), 94.9%. With `N/C(=N\c1nc2ccccc2s1)NC(=O)Nc1cccc(Cl)c1` the figure was 3.43% (active); with `COC(=O)c1nc(=S)[nH]c(C(=O)OC)c1C(=O)c1ccccn1`, 97.9%; with `COc1ccc(C(=O)C/C(=C\c2ccc(O)c(OC)c2)C(=O)NN)cc1`, 66.4%. With `CCCCCCCCCCCCNC(=S)N/N=C/c1ccccc1O` the figure was 49.1%; with `CC(=O)CC(C)(C)c1ccc(Cl)cc1`, 69.9%; with `O=C1SCN(Cc2ccccc2)CN1Cc1ccccc1`, 70.7%.

Take `O=c1[nH]c(=S)[nH]c(O)c1/C=C1\C=Nc2ccccc21`: the growth is 90.4%. With `CC(C)(C)CC(C)(C)c1ccc(OCCSC(=N)N)cc1` the figure was 22.2%. With `CS(=O)(=O)Nc1cc(-c2ccc3ncc(C#N)c(Nc4ccc(F)c(Cl)c4)c3c2)cnc1Cl` the figure was 0.119% (active); with `CN(C)CCC1(c2ccccc2)CCN(C)C1=O` (stereo unspecified), 109%; with `O=C(/C=C/C(Cl)(Cl)Cl)Nc1ccc(Cl)cc1`, 34.5%. With `Cc1ccc(Nc2nccc(N(C)c3ccc4c(C)n(C)nc4c3)n2)cc1S(N)(=O)=O` the figure was 5.08% (active). Turning to `Clc1cccc(Cl)c1/C=C/c1cc(/C=C/c2c(Cl)cccc2Cl)[nH]n1`, the growth is 12.6%. As for `CC(C)[C@H](CN)NC[C@H](C)NS(=O)(=O)c1ccc(C(C)(C)C)cc1`, the figure is 95.4%. As for `Nc1c(C(=O)C[C@@H](N)CO)ccc2c1C(=O)CCO2`, the figure is 51.9%; as for `CCCCCn1c(C)cc(/C=C\c2ccc3cc(C)ccc3[n+]2C)c1C`, -6.41% (active); as for `CCCCCC(=O)Oc1ccc(/C(=C(\C)c2ccccc2)c2ccc(OCCN(CC)CC)cc2)cc1`, 33.9%. With `OCCN1CCN(CCCN2c3ccccc3Sc3ccc(C(F)(F)F)cc32)CC1` the figure was 32.7%. As to `COc1ccc(NC(=O)c2nc(-c3cc(OC)c(OC)c(OC)c3)n(-c3cccc4ccccc34)n2)cc1OC`, the growth is 10%. As to `N#C/C(=C/c1c(O)ccc2ccccc12)C(N)=O`, the growth is 103%. With `O=C1C(Cl)=C(NCCCN(CCCNC2=C(Cl)C(=O)c3ccccc3C2=O)C2=C(Cl)C(=O)c3ccccc3C2=O)C(=O)c2ccccc21` the figure was 37.6%; with `C=C1CCC2C3(C)COC(c4ccccc4Br)OC3CCC2(C)C1C/C=C1/C(=O)OCC1OC(C)=O` (stereo unspecified), -48.7% (active).

For `Cc1c(Cl)cccc1C(=O)Nc1nc2c(s1)CN(C(=O)Nc1cccc(C(F)(F)F)c1)CC2`, the growth is 6.4% (active). For `CCNC(=O)Nc1nc2ccc(Oc3ccnc(C(=O)NC)c3)cc2s1`, the growth is 94.7%. As for `CNc1cc(C(=O)O)nc(NC)n1`, the figure is 105%; as for `Cc1ccc(S(=O)(=O)OCC(=O)Nc2ccc(C(=O)O)c(O)c2)cc1`, 60.4%; as for `CC(C)N1C(=O)S/C(=C2/SC(=O)N(C(C)C)C2=O)C1=O`, 98.4%. With `COC(=O)[C@]12CC[C@@H](C)[C@H](C)[C@@H]1C1=CC[C@@H]3[C@@]4(C)C(c5ncon5)=C[C@@](C)(CO)C4=CC[C@@]3(C)[C@]1(C)CC2` the figure was -33.9% (active). On to `CC1=C(CCC(C)NCc2ccc(OCCCN3CCCCC3)cc2)C(C)(C)CCC1` (stereo unspecified), for which the growth was -68.7% (active). With `Cc1nc2sc(C(=O)Nc3cccc4ccccc34)c(N)c2cc1C(C)O` (stereo unspecified) the figure was -24.1% (active); with `COc1cc2c(c(OC)c1OC)-c1cc(I)c(O)cc1[C@@H](NC(C)=O)CC2`, 12.7%.
